# Reference: PubChem BioAssay (NCATS)
# Records with an inconclusive call do not appear. Activity calls are given as the source filed them. Calls come from the whole dose curve; as a rule, active = well fitted cell-killing curve with a large enough effect; inconclusive = small, poorly fitted or top-dose-only effect, or effect the other way; inactive = no such curve, though single readings can be large or run the other way.
# Assay: MultiTox-Fluor Cytotoxicity Assay - LYMP1-002 - Dead Cells (AID 960); note: nearly all actives have a fitted effect of over 60% in size;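 for cytotoxicity (dead cells): 0% = DMSO and 100% = tetraoctylammonium bromide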
# Settings: LYMP1-002 lymphoblastoid cells, dead-cell protease fluorescence; series mostly up to 46.1 µM; cytotoxicity (dead cells): at the top concentration
# Excerpt: NIH Chemical Genomics Center [NCGC]
# NIH Molecular Libraries Screening Centers Network [MLSCN]
# National Institutes of Environmental Health Sciences [NIEHS]
# National Toxicology Program [NTP]
# We have developed a 1536-well cell-based assay for quantitative high throughput screening (qHTS) against a number of cell lines to determine in vitro cytotoxicity of small molecules. This particular assay uses a human lymphoblastoid cell line (LYMP1-002) purchased from Coriell Institute.
# NCGC Assay Protocol Summary:
# The MultiTox-Fluor Cytotoxicity Assay (Promega) is a homogeneous method to simultaneously measure the relative number of live and dead cells in culture by detecting changes in cell membrane integrity. There are two fluorogenic peptide substrates in the assay reagent. Viable cells are determined when the cell-permeant substrate (GF-AFC) enters the cell and is cleaved by protease from live cells resulting in liberated fluorophore. This live-cell protease activity restricted to viable cells is proportional to cell number. The dead cells are determined by using fluorogenic cell-impermeant peptide substrate (bis-AAF-R110) which cleaved by dead cell proteases leaking from damaged cell membrane.
# Using the MultiTox-Fluor Cytotoxicity Assay, the relative number of dead cells was measured in the lymphoblastoid cell line with complete culture medium following compound treatment for 16 hours. The assay was performed in opaque black Kalypsys 1536-well plates. In the screen, tetraoctylammonium bromide was used as positive control. Library compounds were measured for their ability to cause acute toxicity in the cell line, as reflected by an increase in dead cell protease activity, in a concentration-dependent manner. Data were normalized to the controls for basal activity (DMSO only) and 100% stimulation (15 uM tetraoctylammonium bromide). AC50 values were determined from concentration-response data modeled with the standard Hill equation.
# qHTS protocol for MultiTox-Fluor Cytotoxicity assay
# [Step] [Parameter] [Value] [Description]
# 1. Reagent; 5 uL; 2500 lymphoblastoid cells/well
# 2. Time; 5 hr; 37 C incubation
# 4. Controls; 23 nL; Tetraoctylammonium bromide 6.4pM to 92 uM
# 5. Time; 16 hr; 37 C incubation
# 6. Reagent; 5 uL; MuliTox-Fluor Assay reagent
# 7. Time; 60 min; Room Temperature
# 8. Detection; dead-cell fluorescence (Ex/Em=485/520); EnVision plate reader
# Keywords: cytotoxicity, lymphoblastoid cell line, fluorescence, NTPHTS, NTPHTS_NCGC, NIEHS, EPA, DSSTox, MLSMR, MLSCN, NIH Roadmap, qHTS, NCGC
# Potency is the fitted concentration of half-maximal effect.
SMILES,cytotoxicity (dead cells),Potency
Cc1ccccc1O,-18.3% (inactive),–
c1ccc(Nc2cccc3ccccc23)cc1,–,31.6 µM (active)
O=Cc1ccccc1,18.3% (inactive),–
CCOc1cc(C=O)ccc1O,-4.67% (inactive),–
Oc1ccccc1Cl,6.86% (inactive),–
COC(=O)c1ccccc1C(=O)OC,-6.18% (inactive),–
COC1=CC(=O)OC(CCc2ccc3c(c2)OCO3)C1 (stereo not drawn),17.8% (inactive),–
Oc1c(Cl)c(Cl)c(Cl)c(Cl)c1Cl,16.9% (inactive),–
Oc1ccccc1O,–,20 µM (active)
CCOC(=O)c1ccccc1N,25.3% (inactive),–
CC(=O)/C=C/c1ccccc1,19.2% (inactive),–
CC(=O)[C@H]1CC[C@H]2[C@@H]3CCC4=CC(=O)CC[C@]4(C)[C@H]3CC[C@]12C,–,10 µM (active)
c1ccc2c(c1)-c1cccc3cccc-2c13,29% (inactive),–
